High-throughput results deposited in PubChem by several laboratories.
FBA Mtb inh = inhibitors of M. tuberculosis fructose-bisphosphate aldolase. P9WQA3. purified M. tuberculosis FBA, fluorescence read-out. inhibition, % at 1 µM. 360,000 compounds, 2.3% hits; in the data active = inhibition above about 27%;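 note: 0% = vehicle and 100% = reference inhibitor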
Target sequence (P9WQA3 whole entry, looked up): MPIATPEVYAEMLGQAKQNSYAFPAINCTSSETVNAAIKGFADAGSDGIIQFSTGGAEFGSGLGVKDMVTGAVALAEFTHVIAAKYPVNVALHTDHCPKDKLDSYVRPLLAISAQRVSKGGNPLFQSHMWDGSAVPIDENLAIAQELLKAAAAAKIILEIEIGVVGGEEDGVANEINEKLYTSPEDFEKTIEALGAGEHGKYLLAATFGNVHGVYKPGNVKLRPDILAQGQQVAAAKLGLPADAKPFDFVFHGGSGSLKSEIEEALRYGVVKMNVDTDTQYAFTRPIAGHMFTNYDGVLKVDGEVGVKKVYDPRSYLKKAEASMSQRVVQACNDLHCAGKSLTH
CCHFV vOTU inh = CCHFV vOTU protease inhibition. Pep-AMC fluorescence. inhibition, % at 11.5 µM. 370,000 compounds, 0.55% hits. AID 651958; note: 0% = vehicle wells with enzyme and 100% = no enzyme wells
GDH-TPI counter = GDH-TPI coupled enzyme inhibition counter-screen. 360,000 compounds, 1.2% hits. AID 588335. inhibition, % at 4.8 µM. GDH-TPI coupled enzyme counterscreen, NADH absorbance;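 note: 0% = DMSO wells and 100% = wells lacking the enzyme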
Mtb betalactam = beta-lactam sensitization of Mtb H37Rv; M. tuberculosis H37Rv growth with meropenem, percent inhibition; inhibition, % at 25 µM; 330,000 compounds, 0.27% hits; AID 434955; call rule not given here;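 note: growth measured after seven days incubation then overnight dye step; 0% = bacteria only wells and 100% = bacteria with antibiotic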
MazEF act = MazEF (E. coli) toxin RNase activation; FAM/BHQ RNA-DNA oligo cleavage fluorescence, 5 h; activation, % at 20 µM; 350,000 compounds, 0.32% hits; in the data active = activation above about 50%
Target sequence (P0AE70 whole entry, looked up): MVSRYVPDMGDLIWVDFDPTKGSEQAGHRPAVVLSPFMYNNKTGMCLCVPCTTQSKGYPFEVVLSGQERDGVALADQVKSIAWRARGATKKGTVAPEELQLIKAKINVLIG
Numbers without * were called inactive; ? = inconclusive; . = not tested or not shown; + = active, no number. This is a sample that favours compounds with a hit; in the whole collection about 4% have one here. Cut-off read from the data, not from the text of the source, unless noted: active = inhibition above about 30%; inactive = the rest.

SMILES | FBA Mtb inh | CCHFV vOTU inh | GDH-TPI counter | Mtb betalactam | MazEF act
COc1ccc(-c2nc(C#N)c(NCc3ccc(C)cc3)o2)cc1OC | 144* | -20 | 3 | 13 | 4
O=C(CC1C=CCC1)OCCN1CCN(C2CN(Cc3cn(Cc4ccccc4Cl)nn3)S(=O)(=O)C2)CC1 (centres undefined) | . | 8 | . | . | .
S=c1ncc2[nH]c(=S)[nH]c2[nH]1 | 1 | . | 36* | . | -13
CC1CCCCN1S(=O)(=O)c1cc2c(=O)nc3ccccn3c2cc1Cl (centres undefined) | . | 3 | . | . | .
CCOC(=O)c1ccc(-c2ccc(/C=N/NC(=O)c3cncc(Br)c3)o2)cc1 | 2 | -4 | -1 | -4 | -48
N#CC(C(=O)NC1CC1)c1nc2ccccc2nc1N1CCCC1 (centres undefined) | 61* | -32 | 20 | 62 | 13
O=Cc1ccc(N2CCCCCC2)cc1 | 1 | 11 | 34* | 33 | 6
COCCCNC(=O)c1ccc2c(c1)ncn2-c1ccc(C)cc1C | 150* | -9 | 1 | -2 | 4
COc1cc(/C=N/NC(=S)NCCN2CCOCC2)ccc1O | 2 | 1 | 48* | 5 | 1
CN1OC[C@@H]2CN(C(=O)C(C)(C)C)[C@H](c3cccc(N4CCOCC4)c3)C[C@@H]21 | -2 | -1 | -1 | . | 13
CCOC(=O)c1c(NC(=O)Nc2ccc(C)cc2)sc2c1CCN(C)C2 | 2 | 9 | 2 | 2 | 50*
O=C(c1cnc2sccn2c1=O)N1CCCc2ccccc21 | 0 | 9 | 32* | -2 | -30
Cc1ccn2cc(-c3ccc(NC(=O)c4ccco4)cc3)nc2c1 | 0 | 0 | 33* | 5 | -2
O=C(Nc1nccs1)c1sc2cc(Cl)ccc2c1Cl | -4 | -1 | 34* | 80 | -12
CN(N=Cc1cccc2cccnc12)c1ccc([N+](=O)[O-])cc1[N+](=O)[O-] | -3 | 0 | -6 | . | 935*
C=CCn1c(N)c(C(=O)OC(C)(C)C)c2nc3ccccc3nc21 | + | -235 | 22 | . | 12
O=C(O)c1nc(Cl)c(Cl)c(N/N=C/c2ccccc2C(F)(F)F)c1Cl | -2 | 23 | 31* | 7 | 6
C[C@H]1C(c2ccc(F)cc2)=NN(c2ccccc2)[C@@H]1CO | 23 | -31 | 13 | . | -1
O=C(Cn1c(CN2CCCCC2)nc2ccccc2c1=O)NCc1ccco1 | -1 | -9 | 1 | -1 | 1
COC(=O)[C@]12C[C@H](CC(=O)NCc3cccs3)C(=O)N(Cc3cccc4ccccc34)C1=C[C@H](C(C)C)O[C@@H]2C1CC1 | . | 11 | . | . | .
COc1cc(/C=C(\C#N)c2nc3ccccc3[nH]2)ccc1OC(=O)c1ccco1 | 10 | 5 | 15 | 2 | 56*
C/C(=N\NC(=O)c1ccc(NS(=O)(=O)c2cccs2)cc1)c1ccncc1 | 1 | -2 | 32* | 3 | 11
COc1cc(/C=C/C(=O)c2c(O)ccc3c(C)cc(=O)oc23)ccc1O | 2 | 7 | 50* | 99 | 10
O=C(N/C=N/OCc1ccc(Cl)cc1Cl)NOCc1c(Cl)cccc1Cl | 1 | -2 | -8 | 5 | 80*
COc1ccc(Cc2[nH]n3c(=O)cc(C(C)C)nc3c2-c2ccccc2)cc1 | 17 | 5 | 8 | 9 | -24
SMILES | FBA Mtb inh | CCHFV vOTU inh | GDH-TPI counter | Mtb betalactam | MazEF act
COC(=O)[C@]12C[C@H](CC(=O)NCc3ccc(C)o3)C(=O)N(Cc3ccco3)C1=C[C@H](C1CCCC1)O[C@@H]2C | . | 14 | . | . | .
COc1cc(/C=N/N=C2/NC(=O)C(Cc3ccccc3)S2)ccc1O (centres undefined) | -2 | 7 | 26 | -5 | 29
NC(=O)N/N=C/c1ccc(-c2ccc(S(=O)(=O)Nc3ncccn3)cc2)o1 | 9 | -2 | 37* | . | 3
Nc1ccc2ccc(NS(=O)(=O)N3CCCCC3)cc2c1 | . | 0 | . | . | .
O=C(OCc1cn(Cc2cccc(F)c2)nn1)N1CCOCC1 | . | -1 | . | . | .
O=C(OCc1cn(Cc2ccc(C(F)(F)F)cc2)nn1)N1CCCC1 | . | -3 | . | . | .
CN(C)c1ccc(C=C2C=Cc3ccccc32)cc1 | -1 | 0 | 13 | . | 98*
O=C(Nc1cccc(-c2nc3ncccc3o2)c1)c1ccccc1 | 0 | -10 | -8 | 43 | 3
Cc1ccnc(NC(=O)CCC(=O)N(CC(=O)NC2CCCCC2)C2CCCC2)c1 | 7 | 18 | -19 | -5 | 3
CCN(Cc1cn(Cc2ccc(C)cc2)nn1)S(=O)(=O)c1ccccc1Br | . | -8 | . | . | .
Cc1ccc(-c2cc(-c3ccccc3)nc(Cl)n2)cc1 | 5 | -2 | 2 | 93 | 2
O=C(CC(=O)Nc1cccc(F)c1)Nc1cccc(F)c1 | -1 | -7 | -13 | 6 | -5
COC(=O)C1CN(Cc2cn(Cc3ccc(F)cc3)nn2)CCS(=O)(=O)N1Cc1ccc(OC)cc1 (centres undefined) | . | 1 | . | . | .
Cc1ccc(/C=C/C(=O)Nc2cc(S(N)(=O)=O)ccc2O)cc1 | 0 | 3 | 18 | 26 | 2
O=C(NCc1cccnc1)/C(=C\c1ccc(-c2ccc(Br)cc2)o1)S(=O)(=O)c1ccccc1 | -1 | 7 | 32* | 95 | 1
N#Cc1c(-c2ccccc2Cl)c2c([nH]c1=O)-c1ccccc1OC2 | + | -264 | 27 | -13 | 1
O=c1oc(/C=C/c2ccccc2)nc2sc3c(c12)CCC3 | 5 | 8 | 1 | 92 | 324*
Cc1ccc(NC(=O)CNc2ccc(Cl)c(Cl)c2)cc1S(=O)(=O)N(C)C | 3 | 11 | 2 | 9 | 7
C/C(=N\Nc1ncc(Cl)cc1Cl)c1ccc(C#N)cc1 | -1 | -9 | 46* | -5 | 8
CCn1cc(/C=C(\NC(=O)c2ccccc2)C(=O)NCCN2CCOCC2)c2ccccc21 | -4 | 24 | 48* | . | 5
CCC(C)C(N)C(=O)NC(CCC(=O)OCc1ccccc1)C(N)=O (centres undefined) | 1 | -4 | -4 | -14 | 68*
Cc1cccn2c(=O)c3cc(C#N)c(=NC(=O)c4ccccc4)n(Cc4ccco4)c3nc12 | 182* | -198 | 16 | -8 | -54
CNc1cncc(-c2ccc(CN3CCOCC3)cc2)n1 | + | -225 | 12 | . | .
CCc1ccc(CCNC(=O)OC2CC3CC2[C@H]2CCCCN2[C@H]3Cc2ccccc2)cc1 (some centres undefined) | . | 7 | . | . | .
Nc1cc(SCc2ccc(Cl)cc2Cl)ncn1 | 0 | -6 | 4 | . | 56*
CCOC(=O)C(C(=O)OCC)C1N=C(N)N=C2Oc3ccccc3N21 (centres undefined) | 5 | 3 | 49* | 90 | 8
O=C(CN1C(=O)C2(OCCCO2)c2ccccc21)NCc1ccccc1Cl | . | 1 | . | . | .
Cn1c(NC(=O)c2ccccc2)nc(Cc2ccccc2)c1-c1ccccc1 | . | 8 | . | . | .
COc1cc(/C=C2\COC/C(=C\c3ccc(O)c(OC)c3)C2=O)ccc1O | -11 | 19 | 30 | 99 | -6
